Test results taken from PMC7826789 (International Journal of Molecular Sciences, 2021).

Tests used:
Details in all cases: Compound Concentration (nM):1000
[1] = test system: MAST1
[2] = test system: T1, MEK1
T1 construct: gene MAP2K1

[3] = test system: T2, MEK2
T2 construct: gene MAP2K2

[4] = test system: T3, MEK3
T3 construct: gene MAP2K3

[5] = test system: T4, MEK4
T4 construct: gene MAP2K4

[6] = test system: T5, MEK5
T5 construct: gene MAP2K5

[7] = test system: T6, MEK6
T6 construct: gene MAP2K6

[8] = test system: MELK
[9] = test system: MERTK
[10] = test system: MET(M1250T)
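Further: KINOMEscan scanMAX binding as percent activity remaining versus control; lower means stronger binding.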

Structure (SMILES) | Percent Control [1] [%] | Percent Control [2] [%] | Percent Control [3] [%] | Percent Control [4] [%] | Percent Control [5] [%] | Percent Control [6] [%] | Percent Control [7] [%] | Percent Control [8] [%] | Percent Control [9] [%] | Percent Control [10] [%]
CCn1c(-c2nonc2N)nc2c(C#CC(C)(C)O)nc(OCCNC)cc21.Cl [GSK949675] | 51 | 100 | 100 | 40 | 100 | 100 | 80 | 45 | 80 | 100
COc1cc2ncnc(Nc3ccc4c(cnn4Cc4ccccc4)c3)c2cc1OC.Cl [GW282449A] | 100 | 37 | 50 | 100 | 100 | 0 | 97 | 100 | 83 | 100
C/C(Nc1ccc(S(N)(=O)=O)cc1)=C1/C(=O)Nc2ccccc21 [GW335962X] | 77 | 75 | 81 | 76 | 39 | 70 | 74 | 87 | 100 | 91
COc1ccc2cc(-c3c(-c4ccncc4)nc(-c4ccc(S(C)(=O)=O)cc4C)n3C)ccc2c1 [SB-633825] | 68 | 85 | 80 | 70 | 72 | 61 | 100 | 84 | 82 | 76
COc1cccc(-n2ncc3c(N/N=C/c4ccncc4)ncnc32)c1 [GW784752X] | 76 | 98 | 96 | 79 | 97 | 2.3 | 87 | 100 | 86 | 46
CC1=C(C(=O)Nc2ccc3[nH]ncc3c2)C(c2ccc(Cl)c(Cl)c2)CC(=O)N1 (stereo not shown) [GSK299115A] | 72 | 73 | 69 | 77 | 89 | 79 | 84 | 88 | 100 | 95
Cl.O=S1CCN(Cc2ccc(-c3ccc4ncnc(Nc5ccc(OCc6ccccc6)c(F)c5)c4c3)o2)CC1 [GW576924A] | 65 | 83 | 93 | 100 | 98 | 12 | 91 | 95 | 60 | 100
NS(=O)(=O)c1ccc(N/N=C2\C(=O)Nc3ccc(-c4cnco4)cc32)cc1 [GW276655] | 75 | 91 | 92 | 52 | 84 | 70 | 72 | 97 | 60 | 63
COC(=O)Nc1nc2ccc(Oc3ccc(NC(=O)Nc4cc(C(F)(F)F)ccc4F)cc3)cc2s1.Cl [GW693917A] | 41 | 76 | 78 | 100 | 96 | 15 | 98 | 72 | 6.9 | 19
CC(C)COC(=O)c1ccc2c(c1)/C(=C/Nc1ccc(S(N)(=O)=O)cc1)C(=O)N2 [GW416981X] | 100 | 95 | 92 | 68 | 100 | 21 | 83 | 6.4 | 100 | 92
O=C(Nc1n[nH]c2nc(-c3ccc(O)cc3)c(Br)cc12)C1CC1 [SB-725317] | 84 | 100 | 100 | 75 | 100 | 28 | 98 | 100 | 100 | 100
COc1cc(N2CCN(C(C)C)CC2)ccc1Nc1nc(Nc2ccc(F)cc2C(=O)NC[C@@H](O)CO)c2cc[nH]c2n1 [GSK1392956A] | 43 | 100 | 100 | 23 | 77 | 96 | 67 | 57 | 77 | 78
NS(=O)(=O)c1ccc(N/N=C2\C(=O)Nc3ccc(C(=O)NCCc4c[nH]cn4)cc32)cc1 [GW300660X] | 100 | 93 | 90 | 39 | 100 | 39 | 96 | 15 | 100 | 100
Cl.O=C(Nc1ccc(Oc2ccc3[nH]c(NC(=O)c4ccccc4)nc3c2)cc1)Nc1cc(C(F)(F)F)ccc1F [GW709042A] | 99 | 80 | 98 | 91 | 100 | 51 | 86 | 68 | 8.2 | 78
Cl.O=C(O[C@H]1CN[C@H](C#Cc2cc3ncnc(Nc4ccc5c(cnn5Cc5ccccc5)c4)c3s2)C1)N1CCOCC1 [GSK200398A] | 44 | 69 | 79 | 78 | 97 | 0.4 | 71 | 86 | 100 | 86
CCS(=O)(=O)c1ccc(OC)c(Nc2ncc(-c3cccc(F)c3)o2)c1 [GW621970X] | 93 | 93 | 92 | 76 | 100 | 4.1 | 82 | 86 | 67 | 100
O=C1Nc2ccc(C(=O)c3ccco3)cc2C1=Cc1cc(Cl)c(O)c(Cl)c1 [GW406108X] | 64 | 76 | 91 | 16 | 32 | 72 | 72 | 78 | 100 | 59
Cl.c1ccc(Cc2nc3ccc(Nc4ncnc5ccccc45)cc3[nH]2)cc1 [GR269666A] | 100 | 100 | 100 | 100 | 100 | 2.6 | 92 | 100 | 100 | 100
CN1CCN(C(=O)c2ccc(NC(=O)Nc3ccc(N(C)c4ccnc(Nc5ccc(CS(C)(=O)=O)cc5)n4)cc3)cc2)CC1.Cl [GW830263A] | 61 | 33 | 40 | 14 | 6 | 0.1 | 82 | 81 | 56 | 2.2
CCc1ccc(Oc2nccc(-c3c(-c4ccc(F)cc4)ncn3C3CCNCC3)n2)cc1 [SB-242719] | 81 | 93 | 91 | 78 | 100 | 100 | 100 | 88 | 100 | 100

Structure (SMILES) | Percent Control [1] [%] | Percent Control [2] [%] | Percent Control [3] [%] | Percent Control [4] [%] | Percent Control [5] [%] | Percent Control [6] [%] | Percent Control [7] [%] | Percent Control [8] [%] | Percent Control [9] [%] | Percent Control [10] [%]
COc1ccccc1-c1cc(/C=C2\C(=O)Nc3ncc(Br)cc32)cc(Br)c1O [GW442130X] | 85 | 74 | 82 | 72 | 86 | 64 | 76 | 94 | 95 | 96
CN(C)c1cc2c(Nc3ccc4c(cnn4Cc4ccccc4)c3)ncnc2cn1 [GW282974X] | 77 | 48 | 50 | 83 | 89 | 0 | 84 | 90 | 96 | 75
COc1ccc(COc2ccc(Cc3cnc(N)nc3N)cc2OC)cc1 [GW632580X] | 93 | 90 | 90 | 93 | 100 | 97 | 100 | 100 | 100 | 100
COc1cccc(-c2c[nH]c3c(N/N=C/c4ccncc4)ncnc23)c1 [GW814408X] | 100 | 95 | 80 | 77 | 100 | 0.1 | 100 | 79 | 94 | 54
NS(=O)(=O)c1ccc(Nc2ncc(-c3ccccc3)o2)cc1 [GW572399X] | 100 | 100 | 100 | 30 | 86 | 59 | 65 | 100 | 100 | 100
COc1ccc2[nH]c3c4[nH]c5ccc(OC)cc5c4c4c(c3c2c1)C(=O)NC4=O [GW296115X] | 45 | 70 | 59 | 46 | 91 | 0.7 | 97 | 43 | 19 | 88
COc1cc(/C=N/Nc2ncnc3[nH]ncc23)ccc1O [GW578748X] | 78 | 78 | 83 | 79 | 94 | 0.5 | 83 | 15 | 100 | 84
Nc1ncnc2occ(-c3ccc(NC(=O)Nc4cc(C(F)(F)F)ccc4F)cc3)c12 [GW770249X] | 100 | 98 | 100 | 100 | 100 | 21 | 100 | 53 | 1.4 | 49
Cc1cc(O)cc(C)c1/C=C/c1cncc(C(N)=O)c1 [GW435821X] | 100 | 81 | 89 | 100 | 100 | 5.3 | 100 | 95 | 100 | 100
CN(C)CCNC(=O)Nc1ccc(N(C)c2ccnc(Nc3ccc(CS(C)(=O)=O)cc3)n2)cc1.Cl [GW830900A] | 57 | 86 | 77 | 58 | 75 | 1.9 | 100 | 56 | 91 | 22
Cl.O=C(Nc1ccc(Oc2ccc3[nH]c(NC(=O)c4ccco4)nc3c2)cc1)Nc1cc(C(F)(F)F)ccc1F [GW683134A] | 98 | 96 | 99 | 83 | 100 | 19 | 73 | 82 | 0.2 | 27
C[C@@H](Oc1cc(-n2cnc3ccc(OC4CCN(C)CC4)cc32)sc1C(N)=O)c1ccccc1Cl [GSK579289A] | 52 | 94 | 96 | 86 | 98 | 51 | 84 | 70 | 84 | 68
NS(=O)(=O)c1ccc(N/N=C2\C(=O)Nc3ccc(C(=O)NCc4ccncc4)cc32)cc1 [GW300657X] | 33 | 100 | 100 | 41 | 87 | 48 | 79 | 35 | 69 | 82
COc1cc(C=NNc2ncnc3c2cnn3-c2ccccc2)ccc1O [GW513184X] | 83 | 76 | 82 | 100 | 100 | 4.6 | 100 | 93 | 93 | 21
NS(=O)(=O)c1ccc(N/N=C2\C(=O)Nc3ccc(Cl)cc32)cc1 [GW280670X] | 100 | 98 | 100 | 100 | 100 | 100 | 99 | 100 | 100 | 100
COc1cc2ncn(-c3cc(O[C@H](C)c4ccccc4Cl)c(C(N)=O)s3)c2cc1OC [GSK237701A] | 96 | 90 | 90 | 100 | 91 | 59 | 84 | 81 | 28 | 81
CC1=C(C(=O)Nc2ccc3[nH]ncc3c2)C(c2ccc3ccccc3c2)CC(=O)N1 (stereo not shown) [GSK270822A] | 87 | 79 | 74 | 69 | 82 | 70 | 92 | 100 | 100 | 32
COc1cc(C)c(N(C)C(=O)CN(C)C)cc1Nc1nc(Nc2cccc(F)c2C(N)=O)c2cc[nH]c2n1 [GSK2219385] | 44 | 100 | 100 | 91 | 94 | 85 | 100 | 100 | 87 | 100
CCS(=O)(=O)c1ccc(OC)c(Nc2ncc(-c3cccc(OC)c3)o2)c1 [GW580509X] | 93 | 100 | 100 | 78 | 100 | 4.6 | 92 | 100 | 72 | 100
COc1ccc2c(-c3ccnc(Nc4cccc(OC(F)(F)F)c4)n3)cnn2n1 [GW810372X] | 56 | 100 | 100 | 30 | 82 | 72 | 78 | 96 | 100 | 100
